High-throughput results as filed in PubChem.
A selection: hits, their analogues and other compounds. The true share with any hit is near 21%.
DT40 TDP1 no CPT = qHTS for Inhibitors of human tyrosyl-DNA phosphodiesterase 1 (TDP1): qHTS in cells in absence of CPT. Potency, µM (highest dose often 46.2 µM), for inactives: at the highest dose activity change, negative = growth inhibition, actives largely listed as inhibitors. DT40 Tdp1-/- hTDP1 cells, no CPT, ATP luminescence, 48 h. actives 15% (n = 420,000). AID 686978, 2013; also: potency is read from the fitted curve at half-maximal effect; % is scaled to controls: 0 for no effect and ±100 for the full control effect; nearly all actives have a fitted effect of over 55% in size
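Compound effects on proliferation are scored in DT40 Tdp1-/-;hTDP1 cells in the absence of CPT. ATP levels (CellTiter-Glo luminescence) are recorded after a ≥48 hr, 37 °C incubation.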
D3 ag = D3 dopamine receptor (human) agonism; P35462; D3R DiscoveRx beta-arrestin cells, luminescence, 90 min; max activation, %; actives 0.58% (n = 410,000); AID 652048; in the data active = max activation above about 30%; also: 0% is about no effect
Target sequence (P35462 whole entry, looked up): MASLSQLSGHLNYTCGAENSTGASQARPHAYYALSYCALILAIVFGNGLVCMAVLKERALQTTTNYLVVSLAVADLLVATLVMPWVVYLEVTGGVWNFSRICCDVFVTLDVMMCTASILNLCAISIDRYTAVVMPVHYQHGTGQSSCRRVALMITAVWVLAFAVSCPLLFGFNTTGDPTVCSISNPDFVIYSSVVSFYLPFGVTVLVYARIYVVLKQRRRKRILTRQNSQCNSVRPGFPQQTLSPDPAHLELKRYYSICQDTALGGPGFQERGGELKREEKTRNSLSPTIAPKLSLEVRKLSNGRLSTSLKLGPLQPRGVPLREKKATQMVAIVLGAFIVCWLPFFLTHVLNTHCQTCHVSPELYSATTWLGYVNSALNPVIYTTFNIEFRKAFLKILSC
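Agonist mode: compounds and dopamine controls were applied to plated cells for 90 min at 37 degrees C after an overnight attachment at 1500 cells/well. Luminescent read-out followed 30 - 60 minutes at room temperature with DiscoveRx detection reagent.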
D3 antag = antagonists of human D3 dopamine receptor. P35462. D3R cells, DiscoveRx beta-arrestin luminescence, antagonist mode; stronger effect = lower value. actives 2.5% (n = 360,000). max response, negative = inhibition, %. AID 652054; in the data active = max response below about -50%; inconclusive = no clear call, values can overlap the other calls; also: % is scaled to controls: 0 for no effect and ±100 for the full control effect
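Cells expressing the human receptor were seeded at 1500 cells/well, incubated overnight at 37 degrees C in 5% CO2, then exposed to library compounds with dopamine controls for 90 minutes at 37 degrees C before luminescent detection.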
IL1B secr inh = inhibitors of inflammasome signaling (IL-1 beta secretion) | THP-1 LPS/ATP IL-1B secretion, AlphaLISA, 16 h; stronger effect = lower value | activity change, % at 57.5 µM | actives 4.7% (n = 360,000); in the data active = activity change below about -50%; inconclusive = mostly about -30% to -49%; also: % is scaled to controls: 0 for no effect and ±100 for the full control effect
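THP-1 cells pretreated 1 hr with compounds (up to 57.5 uM final), then stimulated with LPS (250 ng/mL final) plus ATP (1.25 mM final); secreted IL-1B measured by AlphaLISA after 16 hr, decreased signal indicating inhibition.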
ClpP mod = qHTS Assay for Activators of ClpP | purified B. subtilis ClpP, FRET peptide cleavage, 20 min | Potency, µM (titrated, usually from 57.5 µM), for inactives: at the top dose activity change, negative = active | actives 1.9% (n = 340,000); active = well fitted falling curve with a large enough effect; inconclusive = small, poorly fitted or top-dose-only effect; inactive = no such curve, though single readings can be large or run the other way; also: potency is read from the fitted curve at half-maximal effect; the source files actives as falling curves though it sought activators and does not explain the sign; nearly all actives have a fitted effect of over 65% in size
Target sequence (P80244 whole entry, looked up): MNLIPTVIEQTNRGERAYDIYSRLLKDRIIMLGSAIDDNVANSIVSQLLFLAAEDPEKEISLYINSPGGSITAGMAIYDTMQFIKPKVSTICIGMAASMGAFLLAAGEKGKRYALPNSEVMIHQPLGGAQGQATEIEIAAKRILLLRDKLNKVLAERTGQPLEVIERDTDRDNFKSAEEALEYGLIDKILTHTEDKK
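FRET quenching reversal measured ClpP activation: 10 microg/mL B. subtilis ClpP at pH 8 with the FRET-FV decapeptide, read at 430 nm after 320 nm excitation. The 20-min minus 0-min signal was scaled between DMSO/no-enzyme wells and ADEP (5.8 microM final).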
DT40 TDP1 CPT = growth inhibition of DT40 Tdp1-/-;hTDP1 cells with camptothecin (screen for TDP1 inhibitors); Potency, µM (doses to about 46.2 µM), without a hit: at the top dose activity change, negative = growth inhibition, usual class: inhibitors; chicken DT40 Tdp1-/-;hTDP1 cells + 20 nM CPT, ATP luminescence, 48 h; actives 12% (n = 420,000); also: potency is read from the fitted curve at half-maximal effect; % is scaled to controls: 0 for no effect and ±100 for the full control effect; nearly all actives have a fitted effect of over 55% in size
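Chicken DT40 Tdp1-/- cells complemented with human TDP1, 400 cells/well, exposed to compounds plus 20 nM camptothecin for at least 48 h at 37 C; viability read as ATP content by CellTiter-Glo luminescence.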
* = called active by the depositor; ? = inconclusive; / = no result given; [ ] = another dose, or the depositor's remark. Unless noted, calls follow the shape of the dose curve; as a rule, active = well fitted inhibition curve with a large enough effect; inconclusive = small, poorly fitted or top-dose-only effect; inactive = flat fitted curve, though single readings scatter.

SMILES	DT40 TDP1 no CPT	D3 ag	D3 antag	IL1B secr inh	ClpP mod	DT40 TDP1 CPT
CC1CN(CCCCOc2ccc(C(C)C)cc2)CC(C)O1 (stereo not drawn)	-27.6%	-7.8	-63.3*	-0.8	-0.1%	?
CN(C)S(=O)(=O)c1ccc(NC(=S)NC(=O)c2cccs2)cc1	?	10.2	-20.5	-1.5	/	?
Cc1cc(Cl)ccc1OCC(=O)Nc1cccnc1	?	10.5	-6.4	?	/	-19.9%
CCOc1ccc(NC(=O)CSc2nc3c(oc4ccccc43)c(=O)n2CCOC)cc1	-13.1%	0.6	/	/	-4.6%	-29.8%
CC(=O)c1c(C)oc2ccc(N(C(=O)Oc3ccccc3)S(=O)(=O)c3ccc(Br)cc3)cc12	22.2%	7.2	/	/	-4.8%	-7.6%
CC1=C(C(=O)OCC(C)C)C(c2cc3c(cc2Br)OCO3)NC(=O)N1C (stereo not drawn)	?	3.0	11.8	-6.9	0.6%	18.4µM*
Cc1cc(Cl)ccc1OCCCC(=O)NNC(=O)c1ccccc1O	23.1µM*	0.3	-3.7	63.2	/	?
CCC(C(=O)NC1CCCC1)N(C(=O)c1snc(C(N)=O)c1N)c1ccc(C)cc1C (stereo not drawn)	18.4µM*	-6.4	6.8	-8.0	0.2%	?
CCOc1ccc(Nc2nc(NCC3CCCO3)c3ccccc3n2)cc1 (stereo not drawn)	2.91µM*	2.0	-4.8	-98.3*	/	25.9µM*
COc1ccccc1OCCNC(=O)c1ccc(S(=O)(=O)N(C)C)cc1	-5.2%	8.8	-7.0	-9.0	-0.5%	-20.7%
Clc1cc(Sc2ccc(Br)cc2)nnc1-c1ccccc1	29.1µM*	-7.0	9.9	-19.0	-2.1%	?
Cc1ccccc1NC(=O)Cn1c(O)c(N=NC(=O)c2ccccc2O)c2ccccc21	5.8µM*	5.0	0.0	0.0	-3.7%	?
Cc1ccc(S(=O)(=O)N2CCOCC2)cc1NC(=O)CNCc1ccccc1Cl	?	34.8*	-15.0	-17.7	/	?
O=C(CNC(=O)C12CC3CC(CC(C3)C1)C2)OCc1ccc(F)cc1Cl	13.8%	2.0	-1.7	0.0	-0.7%	6.3%
O=C(COc1ccccc1-c1ccccc1)NCCN1C(=O)S/C(=C\c2cccnc2)C1=O	16.4µM*	5.8	0.0	-0.8	145.5%	16.4µM*
COCCC(=O)N1CCCC(C(=O)c2ccc(Oc3ccccc3)cc2)C1 (stereo not drawn)	20.6µM*	9.9	14.6	-1.2	/	-28.9%
CCc1ccc(-c2csc3[n+]2CCN3C(C)=O)cc1	25.9µM*	9.9	12.2	-9.1	-0.3%	?
COc1ccc(OC)c(C(=O)COC(=O)C(CCSC)NC(=O)COc2ccccc2)c1 (stereo not drawn)	-14.8%	-7.3	-5.5	-17.1	/	-23.5%
COC(=O)c1ccccc1NC(=O)NCc1ccco1	0.8%	-4.1	-11.1	0.0	28.2µM*	-0.1%
Cc1cc(F)ccc1NCc1ccccc1[N+](=O)[O-]	-22.5%	-2.0	11.7	-7.9	/	-26.2%
Cc1cc2cc(CCNC(=O)C(=O)c3c[nH]c4ccccc34)c(=O)[nH]c2cc1C	18.4µM*	4.4	54.2	-56.3*	/	14.6µM*
CCOC(=O)C(CCCOc1ccc(C(C)CC)cc1)C(=O)OCC (stereo not drawn)	-2.5%	0.3	0.0	22.7	-0.3%	-2.7%
COCc1ccc(CN2CCCC(CO)(Cc3ccccc3)C2)o1 (stereo not drawn)	?	-6.8	-4.7	5.0	/	-4.1%
COc1cc(C(=O)OCC(=O)N2CCC(C)CC2)cc2c1OCCO2	?	-3.8	0.2	-4.9	-8.1%	-9.0%
CCN(CC)S(=O)(=O)c1ccc(C)c(NC(=O)CNCc2ccccc2OC)c1	?	32.8*	-24.0	?	/	?
SMILES	DT40 TDP1 no CPT	D3 ag	D3 antag	IL1B secr inh	ClpP mod	DT40 TDP1 CPT
CS(=O)(=O)N(CC(=O)NC1CCCCC1)Cc1ccc(F)cc1	-13.8%	-10.3	-11.9	-7.1	/	5.9%
O=[N+]([O-])c1cccc2[nH]cnc12	-2.0%	/	/	/	-1.1%	1.5%
COCCCNC(=S)N1CCN(c2ccccc2)CC1	-0.3%	-0.5	1.5	27.4	/	5.2%
O=C(Nc1ccc(S(=O)(=O)N2CCOCC2)cc1)c1cc(-c2cc(Cl)ccc2O)n[nH]1	5.8µM*	-14.6	-8.9	?	0.8%	6.51µM*
CCNC(=S)Nc1ccc(Cl)cc1	-34.3%	7.9	0.7	15.9	-1.8%	-16.7%
N#Cc1c(N)nc2c(c1-c1ccncc1)CCCCC2	-10.1%	1.0	-21.5	9.7	22.4µM*	?
Nc1cc(S(=O)(=O)c2ccc(N3CCCCC3)c(N)c2)ccc1N1CCCCC1	11.6µM*	6.0	3.0	40.0	3.7%	9.2µM*
Cc1ccc(C(C(=O)NC(C)(C)C)N(CC2CCCO2)C(=O)CCC(=O)Nc2ccccn2)cc1 (stereo not drawn)	2.7%	48.0*	5.8	12.7	-0.3%	7.8%
Brc1ccc(CNc2nc3ccccc3n2CCN2CCCCC2)cc1	23.1µM*	-22.3	?	?	0.9%	?
C=CCn1c(SCC(=O)NC(=O)NC)nnc1C1CCCCC1	-0.1%	1.8	6.2	39.2	/	5.2%
CC(=O)Nc1ccc(NS(=O)(=O)c2ccc(C)cc2)cc1[N+](=O)[O-]	-5.4%	-9.0	-4.3	/	/	4.2%
Cc1ccc(CCNC(=O)c2c(C)oc3ncnc(N4CCOCC4)c23)cc1	-12.9%	-7.4	/	/	1.7%	9.6%
COc1ccc2nc(Sc3c([N+](=O)[O-])nc(C)n3Cc3ccccc3)[nH]c2c1	23.1µM*	-9.8	-75.4*	-80.2*	-3.2%	18.4µM*
Cn1nc(C(F)(F)F)c(C#N)c1N1CCN(c2ccccn2)CC1	?	2.2	-5.6	18.2	/	-23.3%
CCc1ccccc1NC(=S)NC1CC2CCCC(C1)N2Cc1cccs1 (stereo not drawn)	?	-34.9	-75.9*	?	-3.8%	-25.4%
CCOC(=O)C1(Cc2ccccc2C)CCCN(C(=O)CCn2nccc2C)C1 (stereo not drawn)	13µM*	-14.8	-26.6	37.6	/	?
COc1cc2c(cc1OC)-c1nnc(-c3cccs3)n1C(C)(C)C2	?	2.2	10.4	-10.0	3.6%	?
O=C(/C=C/c1ccccc1[N+](=O)[O-])OCC(=O)N1CCN(c2ccccc2)CC1	?	-1.2	46.9	2.9	-0.8%	20.6µM*
CCNc1nc(NCC)nc(N/N=C(\C)c2ccc(OC)cc2)n1	?	-4.3	-21.0	-15.5	-2.0%	?
